# Reference: PubChem BioAssay (NCATS)
# Inconclusive results are not listed. Where a call stands in place of a potency, no number is given. Values without a mark were called inactive. Calls of active or inactive are those of the source. Calls follow the shape of the dose curve; as a rule, active = well fitted inhibition curve with a large enough effect; inconclusive = small, poorly fitted or top-dose-only effect; inactive = no such curve, though single readings can be large or run the other way. Non-standard residues stand in square brackets, D forms with d. Residues, ends and D or L forms follow the SMILES beside them.
# Assay: BET inhibitor-based combinations targeting novel dependencies in MECOM-rearranged (r) AML: UCSD-AML1 cell line (AID 2202235); also: nearly all actives have a fitted effect of over 40% in size
# Conditions: UCSD-AML1 AML cells viability, CellTiter-Glo, 48 h; series mostly up to 46 µM
# From the text: Ecotropic viral insertion site 1 (EVI1) is located on chromosome 3q26.2 as part of the MECOM (MDS and EVI1 complex) locus. Under normal hematopoiesis, EVI1 is a regulator of hematopoietic stem cell maintenance and self-renewal and EVI1 levels decrease as the cells differentiate. In approximately 5-10% of de novo acute myeloid leukemia (AML) EVI1 is aberrantly expressed, including Chromosomal inv(3)(q21;q26.2) or t(3;3)(q21;q26.2) alterations (MECOM-r) that account for about 50% of AML with EVI1 overexpression 31. AMLs with high levels of EVI1 have a poor prognosis and an overall survival time averaging between 10-14 months. EVI1 overexpression confers resistance in leukemia cells, highlighting the need to develop new targeted therapies for EVI1 overexpressing AMLs. Here, we performed an unbiased chemical drug screening by evaluating the single agent activity of a collection of 2,480 oncology-focused, approved and investigational drugs (NCATS Mechanism Interrogation Plates, MIPE v5.0) against a panel of seven AML cell lines. These included four MECOM-r cell-lines (AML-191, AML-194, UCSD-AML1 and HNT-34) and three non-MECOM-r AMLs (MV4-11, OCI-AML3 and SET-2). Exploiting the mechanistic redundancy built in the library, we identified target-level sensitivities in MECOM-r AML cells and relative activity as compared to other AML subtypes.
# A collection of 2480 mechanistically annotated dugs (MIPE v5.0) was used to screen four 3q26.2 rearranged AML cell lines and three non-3q26.2 rearranged AML cell lines. This library purposely exploits redundancy by including multiple inhibitors of key onco-targets, while simultaneously encompassing mechanistic diversity, targeting more than 800 distinct mechanisms of action. Briefly, cells were seeded in 5 uL of growth media using a Multidrop Combi dispenser into 1536 well white polystyrene tissue culture treated plates (Corning) at a density of 500cells/well. For each cell-line, for each of the 2480 drugs in MIPE v5.0 library, an 11-point dose curve was generated via a 1536 pin-tool. Plates were incubated for 48 hr at standard incubator conditions, covered by a stainless steel gasketed lid to prevent evaporation. Cell viability was determined by luminescence based, Cell Titer Glo assay (Promega). In detail, 3 uL of Cell Titer Glo were added to each well and plates were incubated at room temperature for 15 min with a stainless-steel lid in place. Luminescence readings were taken using a Viewlux (PerkinElmer) with a 2 s exposure time per plate. Compound dose-response curves were normalized to DMSO and empty well controls on each plate. Quantitative drug activity data from dose-response curves was determined utilizing area Under the Curve (AUC) and Z-transformed AUC (Z-AUC, a mean-centering transformation applied to each individual cell-line screened).
# Potency is read from the fitted curve at half-maximal effect.
Compound,Potency,viability (% of control)
CCC(=O)O[C@]1(C(=O)CO)CC[C@H]2[C@@H]3CCC4=CC(=O)CC[C@]4(C)[C@H]3CC[C@@]21C,inactive,–
CC(C)(C)C[C@H]1N[C@@H](C(=O)NC2CCC(O)CC2)[C@H](c2cccc(Cl)c2F)[C@@]12C(=O)Nc1cc(Cl)ccc12 (stereo not given in full),1660 nM (active),–
COc1ccc(-c2nc(N3CCOCC3)c3sc(CN(C)c4ncc(C(=O)NO)cn4)cc3n2)cn1,29.5 nM (active),–
CC[C@@]1(O)C(=O)OCc2c1cc1n(c2=O)Cc2c-1nc1ccccc1c2CCNC(C)C,7.4 nM (active),–
C/C(=C\C(=O)Nc1ccccc1C(=O)O)c1ccc2ccccc2c1,inactive,–
COc1cccc(-c2c(C)n(Cc3c(F)cccc3C(F)(F)F)c(=O)n(C[C@H](NCCCC(=O)O)c3ccccc3)c2=O)c1F,inactive,–
CC(=O)OCC(=O)[C@@]12OC(C)(C)O[C@@H]1C[C@H]1[C@@H]3C[C@H](F)C4=CC(=O)C=C[C@]4(C)[C@@]3(F)[C@@H](O)C[C@@]12C,inactive,–
CC(C)C[C@@H]1NC(=O)[C@@H](C(C)C)NC(=O)[C@@H]2CCCN2C(=O)[C@@H](CC(=O)O)NC(=O)[C@@H](Cc2c[nH]c3ccccc23)NC1=O (cyclo(L[dW][dD]P[dV])),inactive,–
Cc1noc(-c2ccc(-c3ccc(C4(C(=O)O)CC4)cc3)cc2)c1NC(=O)O[C@H](C)c1ccccc1,inactive,–
CN(C)CC[C@H](CSc1ccccc1)Nc1ccc(S(=O)(=O)NC(=O)c2ccc(N3CCN(Cc4ccccc4-c4ccc(Cl)cc4)CC3)cc2)cc1[N+](=O)[O-],2950 nM (active),–
CCCCCCCOc1ccc(CCC(N)(CO)CO)cc1C(F)(F)F,10500 nM (active),–
CCN1C(=O)CNc2ncc(-c3ccc(-c4ncn[nH]4)nc3C)nc21,186 nM (active),–
COc1ccc(-c2ccc3ncc4c(c3c2)n(-c2ccc(N3CCNCC3)c(C(F)(F)F)c2)c(=O)n4C)cn1,52.5 nM (active),–
Cc1ccc(-c2ncc(Cl)cc2-c2ccc(S(C)(=O)=O)cc2)cn1,inactive,–
CN1CCN(CCCNc2ncc(Cl)c(-c3cc4c(C(=O)NC5CC5)cccc4s3)n2)CC1,inactive,–
CS(=O)(=O)Nc1cc2occ(NC=O)c(=O)c2cc1Oc1ccccc1,inactive,–
CCC(=O)OCC(=O)C1(OC(=O)CC)C(C)CC2C3CCC4=CC(=O)C=CC4(C)C3(F)C(O)CC21C (stereo not given),inactive,–
Nc1cc(COc2c(Cl)cc(C[C@H](N)C(=O)O)cc2Cl)c2oc(-c3ccccc3)nc2c1,inactive,–
C#C[C@]1(O)CC[C@H]2[C@@H]3[C@H](C)CC4=C(CCC(=O)C4)[C@H]3CC[C@@]21C,inactive,–
COC1=C(OC)C(=O)C(C/C=C(\C)CC/C=C(\C)CC/C=C(\C)CC/C=C(/C)CC/C=C(\C)CC/C=C(\C)CC/C=C(\C)CC/C=C(\C)CC/C=C(\C)CCC=C(C)C)=C(C)C1=O,inactive,–

Compound,Potency,viability (% of control)
C=C1[C@H](OC(=O)/C=C(\C)CC)C[C@@H](C(C)C)[C@@H]2[C@H]([C@@H](C)OC(C)=O)C(=O)C[C@@H]12,inactive,–
N#Cc1ccc(N(Cc2ccc(Br)cc2)n2cnnc2)cc1,inactive,–
C=CCNC1=C2CC(C)CC(OC)C(O)C(C)/C=C(\C)C(OC(N)=O)C(OC)/C=C/C=C(\C)C(=O)NC(=CC1=O)C2=O (stereo not given),1320 nM (active),–
CN1C(N)=N[C@](C)(c2cc(NC(=O)c3ccc(F)cn3)ccc2F)CS1(=O)=O,inactive,–
C[C@@H]1COC(Nc2ccc3ncnc(Nc4ccc(OCc5nccs5)c(Cl)c4)c3c2)=N1,26300 nM (active),–
C=C1CCC[C@]2(C)C=C3OC(=O)C(C)=C3C[C@@H]12,inactive,–
Ac-PHSCN-NH2,inactive,–
CN1C(=O)N(c2cc(Cl)cc(Cl)c2)C(=O)[C@]12CN(Cc1cc(C(=O)O)cs1)C[C@H]2c1ccc(C#N)cc1,inactive,–
CO[C@H]1C(=O)[C@]2(C)[C@@H](OC)C[C@H]3OC[C@@]3(OC(C)=O)[C@H]2[C@H](OC(=O)c2ccccc2)[C@]2(O)C[C@H](OC(=O)[C@H](O)[C@@H](NC(=O)OC(C)(C)C)c3ccccc3)C(C)=C1C2(C)C,2.3 nM (active),–
COc1cc(=C2C=c3ccccc3=N2)[nH]/c1=C/c1[nH]c(C)cc1C,3320 nM (active),–
CCCCCCCCCCCC(CC1OC(=O)C1CCCCCC)OC(=O)C(CC(C)C)NC=O (stereo not given),inactive,–
CCOC(=O)[C@@H](N)Cc1ccc(-c2cc(O[C@H](c3ccc(Cl)cc3-n3ccc(C)n3)C(F)(F)F)nc(N)n2)cc1,inactive,–
C=CCNC1=C2C[C@@H](C)C[C@H](OC)[C@H](O)[C@@H](C)/C=C(\C)[C@H](OC(N)=O)[C@@H](OC)/C=C\C=C(/C)C(=O)NC(=CC1=O)C2=O,10500 nM (active),–
Cn1cc(C[C@@H](N)C(=O)O)c2ccccc21,–,112% [at 8.46 µM]
CN1CCC(c2c(O)cc(O)c3c(=O)cc(-c4ccccc4Cl)oc23)C1CO (stereo not given),1050 nM (active),–
CC(/C=C1\SC(=S)N(CC(=O)O)C1=O)=C\c1ccccc1,inactive,–
COc1ccnc(CS(=O)c2nc3ccc(OC(F)F)cc3[nH]2)c1OC (stereo not given),inactive,–
Nc1nc(F)nc2c1ncn2C1OC(COP(=O)(O)O)C(O)C1O (stereo not given),2630 nM (active),–
C=CC[C@@H]1/C=C(\C)C[C@H](C)C[C@H](OC)[C@H]2O[C@@](O)(C(=O)C(=O)N3CCCC[C@H]3C(=O)O[C@H](/C(C)=C/[C@@H]3CC[C@@H](O)[C@H](OC)C3)[C@H](C)[C@@H](O)CC1=O)[C@H](C)C[C@@H]2OC,26300 nM (active),–
CN(Cc1ccccc1)C(=O)c1ccc(S(=O)(=O)Nc2ccccc2)cc1,inactive,–
